# Compounds with a hit are over-represented: about 4% of the library has one in this group of screens.
# Beta apoptosis: beta cell apoptosis inhibition; INS-1E cytokine-induced death, ATP luminescence, 48 h; percent of positive-control rescue, neutral wells zero; protection from apoptosis, % (test concentration not listed); 0.8% of 300,000 active;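 active = Every replicate reaches about 75%, or at least half do and their mean reaches it too, limit read from the data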;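 note: 0% = cytokine-treated negative control wells and 100% = positive control rescue; higher means more ATP so stronger rescue from cytokine killing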
# Gli-Sufu antag: blocks Gli-Sufu signaling in a luciferase reporter. inhibition, % at 5 µM. Sufu-KO-LIGHT fibroblasts, Gli luciferase reporter luminescence. 0.74% of 340,000 active;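 active = inhibition above about 55%, limit read from the data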;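 note: 0% = DMSO-treated cells and 100% = wells with medium but no cells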
# CSC inhib: blocks cancer stem cells; inhibition, % at 7.5 µM; AID 2717; 1.1% of 300,000 active; cancer stem cell-like cells viability, luminescence; in the data active = inhibition above about 75%; tested in HMLE shEcad cells
# PAX8 reporter: lowers PAX8-driven luciferase in RMG-I cells. RMG-I TPO-luciferase reporter, SteadyGlo, 24 h. inhibition, % at 12.6 µM. 1.2% of 360,000 active. AID 652154;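 active = mean replicate inhibition at least 60% with every replicate also reaching 60%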;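 note: luciferase light reporting Pax8 driven TPO promoter activity; plate controls were median of neutral control wells for no effect and mitoxantrone controls for full effect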
# Mdm2 MdmX PPI: disrupts the human Mdm2-MdmX interaction | O15151+Q00987 | SaOS-2 split-luciferase Mdm2/MdmX complementation, luminescence | inhibition, % at 8 µM | 3% of 330,000 active | AID 485346;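 active = inhibition of at least 50% at 8 µM in the primary screen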
# Shn3 inh set2: Schnurri-3 reporter inhibition in Clone20 osteoblasts; Clone20 osteoblast Shn3 3'UTR firefly luciferase, 24 h; 0.52% of 360,000 active; inhibition, % at 12.5 µM; AID 588674;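 active = mean inhibition of at least 75% with every replicate also reaching 75%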;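 note: 0% = median of neutral control wells and 100% = pilot-screen positive control compound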
# Starred values were filed as active, the others as inactive; · = not tested or not shown.
SMILES,Beta apoptosis,Gli-Sufu antag,CSC inhib,PAX8 reporter,Mdm2 MdmX PPI,Shn3 inh set2
CCCC(=O)N1CC2(C1)CN(C(=O)C1CCCCC1)[C@@H](CO)c1[nH]c3cc(OC)ccc3c12,·,·,·,14,·,·
C[C@H](CO)N1C[C@H](C)[C@H](CN(C)Cc2ccc(C(F)(F)F)cc2)OCCCC[C@H](C)Oc2ccc(NC(=O)CCC(F)(F)F)cc2C1=O,·,·,·,77*,·,·
COc1ccc(NC(=O)Nc2ccc3c(c2)C(=O)N([C@@H](C)CO)C[C@@H](C)[C@H](CN(C)S(=O)(=O)c2ccccc2)OCCCC[C@H](C)O3)cc1,·,·,·,-13,·,·
CCCC#Cc1ccc([C@H]2[C@@H](CO)N(C(=O)C3CCCC3)[C@H]2C#N)cc1,·,·,·,-27,·,·
CCCN(CCC)Cc1c(C(=O)N/N=C/C(C)=C\c2ccco2)nnn1-c1nonc1N,21,-12,8,93*,33,3
CCCN1[C@H](C(=O)N(C)C)[C@@H](CO)[C@@H]2Cn3c(ccc(-c4ccc(OC)cc4)c3=O)[C@@H]21,·,·,·,4,·,·
COc1ccc(-n2nnnc2-c2cnc(N3CCCC3)nc2C(F)(F)F)cc1,6,39,·,·,18,87*
COc1cc(/C=C2\COC/C(=C\c3cc(OC)c(OC)c(OC)c3)C2=O)cc(OC)c1OC,·,55*,·,106*,·,96*
N#Cc1c(-c2ccccc2)nc(SCc2cccc(Cl)c2)[nH]c1=O,-6,1,107*,6,0,-38
C[C@@H]1CCCCO[C@H](CN(C)Cc2ccc(C(F)(F)F)cc2)[C@@H](C)CN([C@@H](C)CO)C(=O)c2cc(NS(=O)(=O)c3cccs3)ccc2O1,·,·,·,89*,·,·
Cc1ccc(S(=O)(=O)N(C)C[C@@H]2Oc3ccc(NC(=O)Nc4cccc5ccccc45)cc3C(=O)N([C@H](C)CO)C[C@@H]2C)cc1,·,·,·,-7,·,·
Cc1ccc(S(=O)(=O)Nc2ccc3c(c2)CC(=O)N([C@@H](C)CO)C[C@@H](C)[C@H](CN(C)Cc2ccc(C(F)(F)F)cc2)O3)cc1,·,·,·,63*,·,·
O=C(NCC[C@H]1CC[C@@H](NS(=O)(=O)c2ccccc2)[C@@H](CO)O1)c1cc(Cl)cc(Cl)c1,·,·,·,6,·,·
Cc1ccc(C(=O)NC2CCCc3c2cnn3-c2ccc(F)cc2F)cn1 (stereo not drawn),100*,·,5,·,14,83
COc1ccc(-n2c(-c3ccc(Cl)cc3)c[n+]3c2CCCCC3)cc1,125*,·,20,52,23,71
C[C@@H]1CN([C@H](C)CO)C(=O)c2cc(NC(=O)c3ccncc3)ccc2O[C@@H](C)CCCCO[C@@H]1CN(C)C(=O)c1ccccc1,·,·,·,1,·,·
COc1cccc(NC(=O)C2CCN(S(=O)(=O)c3ccc(N4CCCC4=O)cc3)CC2)c1,·,·,·,17,·,-2
C=C1C(=O)O[C@@H]2[C@H]1CC[C@H](C)[C@]1(O)CCC(=O)[C@@]21C,-43,-2,4,89*,49,-15
CCOc1ccc(N(C)S(=O)(=O)c2ccc(C)c(C(=O)OCC(=O)c3c[nH]c4ccccc34)c2)cc1,75*,33,17,32,32,24
C[C@H](CO)N1C[C@H](C)[C@@H](CN(C)S(=O)(=O)c2ccc(Cl)cc2)OCCCC[C@H](C)Oc2ccc(NS(=O)(=O)c3ccc(F)cc3)cc2C1=O,·,·,·,84*,·,·
Cn1cnc([N+](=O)[O-])c1Sc1nc(N)nc2c1ncn2C1CC(O)C(CO)O1 (stereo not drawn),·,-49,·,74*,·,-18
N#C/C(=C/c1ccc(N2CCCCCC2)o1)c1cccc(F)c1,10,-19,·,·,50,95*
C[C@@H]1CN([C@H](C)CO)C(=O)c2cc(NC(=O)Nc3ccc(F)cc3)ccc2O[C@@H](C)CCCCO[C@H]1CN(C)C(=O)Nc1ccc(F)cc1,·,·,·,86*,·,·
C[C@H]1CCCCO[C@@H](CN(C)S(=O)(=O)c2ccc(F)cc2)[C@@H](C)CN([C@@H](C)CO)C(=O)c2cc(NS(=O)(=O)c3ccc(Cl)cc3)ccc2O1,·,·,·,69*,·,·
O=C(C[C@H]1CC[C@H](NC(=O)CC2CC2)[C@@H](CO)O1)NCc1ccc(-c2ccccc2)cc1,·,·,·,0,·,·
SMILES,Beta apoptosis,Gli-Sufu antag,CSC inhib,PAX8 reporter,Mdm2 MdmX PPI,Shn3 inh set2
CC(=NNC(=S)N1CCC1)c1ccccn1,·,89*,·,94*,·,92*
COC(=O)CCC(=O)NS(=O)(=O)c1ccc(N=NN2CCOCC2)cc1,-2,-5,·,8,3,-4
CC(=O)c1cccc(-c2ccnc3c2CC(C(=O)NCc2ccccc2)O3)c1 (stereo not drawn),·,·,·,83*,·,30
CC(C)Cc1nc2oc3c(=O)[nH]cnc3c2c2c1CCCC2,10,5,-4,1,20,-9
COc1cccc(C#Cc2ccc([C@@H]3[C@H](C#N)N(C(=O)c4ccccn4)[C@H]3CO)cc2)c1,·,·,·,98*,·,·
Cc1ccc(S(=O)(=O)Nc2ccc3c(c2)C(=O)N([C@@H](C)CO)C[C@@H](C)[C@H](CN(C)S(=O)(=O)c2ccc(Cl)cc2)OCCCC[C@@H](C)O3)cc1,·,·,·,84*,·,·
COc1cccc(S(=O)(=O)N[C@@H]2CC[C@H](CCNC(=O)Nc3cc(F)ccc3F)O[C@H]2CO)c1,·,·,·,-15,·,·
CN(C)C(=O)C[C@@H]1CC[C@@H]2[C@H](COC[C@@H](O)CN2C(=O)C2CC2)O1,·,·,·,1,·,·
CC(=O)N1[C@@H](CO)[C@@H](c2ccc(-c3ccc(F)cc3)cc2)[C@@H]1CNC(=O)C1CC1,·,·,·,5,·,·
COc1ccccc1NC(=O)CN(c1ccc(C23CC4CC(CC(C4)C2)C3)cc1)S(C)(=O)=O,101*,6,26,·,48,27
CCN1CCC(O)(/C=C/c2ccc(C(C)C)cc2)C(C(=O)/C=C/c2ccc(C(C)C)cc2)C1 (stereo not drawn),·,1,·,64*,·,83
O=C(CN1CCOCC1)NCC[C@@H]1CC[C@@H](NS(=O)(=O)c2ccc(Cl)cc2)[C@@H](CO)O1,·,·,·,-18,·,·
C[C@@H]1CN([C@@H](C)CO)C(=O)Cc2cc(NC(=O)CCN3CCOCC3)ccc2O[C@@H]1CN(C)S(=O)(=O)c1ccc(F)cc1,·,·,·,-4,·,·
CN1C(=O)c2cc(NC(=O)c3ccccc3)ccc2OC[C@H]2O[C@H](CC(=O)NC3CCCC3)CC[C@H]21,·,·,·,-11,·,·
C[C@@H]1CN([C@@H](C)CO)C(=O)c2cc(NS(C)(=O)=O)ccc2O[C@H]1CN(C)Cc1ccc(Cl)c(Cl)c1,·,·,·,26,·,·
NC(=O)C1CCCN(C(=O)c2ccc(Cl)c(S(=O)(=O)N3CCc4ccccc43)c2)C1 (stereo not drawn),·,17,·,19,-11,35
Cc1ccccc1-c1cc2c(nn1)-c1ccccc1C2=O,7,-10,108*,·,-32,-32
CN(Cc1cc(Cl)cc(Cl)c1)CC(C(=O)c1ccccc1)c1ccccc1 (stereo not drawn),·,11,·,79*,·,53
CCOc1ccc(C2=Nn3c(nnc3-c3ccccc3OC)SC2)cc1,33,51,-1,95*,·,39
